An excerpt weighted towards active compounds, which were near 21% of everything screened.
Sm TGR block = blocks Schistosoma mansoni thioredoxin glutathione reductase; purified TGR, DTNB reduction, TNB absorbance 405 nm; Q962Y6; Potency, µM (top dose mostly 114 µM), for inactives: top-dose activity change, negative = inhibition, actives largely listed as inhibitors; actives 3% (n = 360,000); further: potency means the concentration at half of the fitted maximal effect; on the % scale 0 is the no-effect control and ±100 the full control effect; nearly all actives have a fitted effect of over 60% in size
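Kinetic colorimetric format: TGR-catalysed, NADPH-driven DTNB reduction monitored via TNB absorbance. Enzyme dispensed at 20 nM; compound exposure 15 min at room temperature before reaction start.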
NS1 function inh = influenza NS1 inhibition; Potency, µM (top dose mostly 46.1 µM), without a hit: at the top dose activity, positive = more growth; actives 0.4% (n = 270,000); AID 2326; calls by dose curve; further: potency means the concentration at half of the fitted maximal effect; actives are rising curves; nearly all actives have a fitted effect of over 50% in size
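Growth recovery, yeast-based: influenza A NS1 expressed in S. cerevisiae causes slow growth, and suppressors are detected by OD600. The parent strain without NS1 is used as positive control.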
Pf growth 96h = P. falciparum growth inhibition at 96 hour, primary screen for plastid delayed-death inhibitors; P. falciparum luciferase reporter growth, 96 h; Potency, µM (series often up to 28.7 µM), inactives show at the highest dose activity change, negative = inhibition, most hits filed as inhibitors; actives 6.9% (n = 320,000); AID 504834; further: potency means the concentration at half of the fitted maximal effect; on the % scale 0 is the no-effect control and ±100 the full control effect
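Cell-based qHTS: luciferase-tagged P. falciparum in erythrocytes (2% hematocrit, 0.05% parasitemia final) incubated with compounds for 96 hours, 37 C, 5% CO2; luciferase detection reagent then added and luminescence measured.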
Pf growth 48h = P. falciparum growth inhibition at 48 hours (one generation); actives 5.9% (n = 310,000); AID 504832; Potency, µM (series often up to 28.7 µM), inactives show top-dose activity change, negative = inhibition, most hits filed as inhibitors; P. falciparum luciferase growth in erythrocytes, 48 h; further: potency means the concentration at half of the fitted maximal effect; on the % scale 0 is the no-effect control and ±100 the full control effect
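In quantitative HTS format, infected erythrocytes bearing luciferase-reporter parasites were treated for a single generation at 37 C. Luminescence after adding detection reagent served as the growth measure.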
Cycloheximide cs = counter-screen hit for Shiga toxin inhibitors, cycloheximide. cell reporter, cycloheximide protein synthesis inhibition counterscreen. max response, %. actives 12% (n = 300,000). AID 2314; in the data active means max response mostly above about 13%, no sharp cut-off; inactive means mostly below about 14%; further: read at 38.3 µM for the half of the compounds with a filed dose; 0% is about no effect
Shiga toxin inh = Shiga toxin inhibition; Vero cells, Shiga toxin protein synthesis inhibition reporter; inhibition, % at 38.7 µM; actives 9.2% (n = 290,000); AID 2315; in the data active means inhibition mostly above about 28%, no sharp cut-off; inactive means mostly below about 43%; further: 0% is about no effect
Numbers without * were called inactive. Unless noted, the call rests on the fitted dose curve; in most records, active means well fitted curve in the direction sought with a large enough effect; inconclusive means small, poorly fitted or top-dose-only effect, or another doubt; inactive means no such curve, though single readings can be large; an effect the other way counts as inactive or inconclusive.

Screening CC(C)CSc1n[nH]c(=S)s1 returned Sm TGR block -3%, Pf growth 96h 94%, Pf growth 48h -14%, Cycloheximide cs 7 and Shiga toxin inh 17.
CCOC(=O)C1CCC(CN(Cc2ccc(OC)cc2)S(=O)(=O)c2ccc(F)c(C(=O)Nc3ccc(C)c(C)c3)c2)CC1 (stereo not drawn) was read as Sm TGR block 4%.
Screening O=C1/C(=C\c2cccs2)CCC/C1=C/c1cccs1 returned Pf growth 96h 183% and Pf growth 48h 134%.
For CC(=O)c1cc2c(cc1NC(=O)CCn1cnnn1)OCO2 the results were Sm TGR block 50µM*, NS1 function inh 0%, Pf growth 96h inconclusive, Pf growth 48h 24%, Cycloheximide cs -5 and Shiga toxin inh 6.
`O=C(NCCN1C(=O)S/C(=C\c2ccc(F)cc2)C1=O)c1cccc(S(=O)(=O)N2CCOCC2)c1` gave Sm TGR block -14%, NS1 function inh 13%, Pf growth 96h inconclusive, Pf growth 48h -6%, Cycloheximide cs 69* and Shiga toxin inh active.
Cc1ccc(-c2nc3cccnc3s2)cc1NS(=O)(=O)c1ccc2c(c1)OCCO2 was read as Sm TGR block -3%, NS1 function inh 30%, Pf growth 96h -13%, Pf growth 48h inconclusive, Cycloheximide cs 40* and Shiga toxin inh 19*.
COc1ccc(-n2nc3c(N4CCCC(C(=O)NCc5ccc(C)cc5)C4)nnc(C)c3c2C)cc1 (stereo not drawn) was read as Sm TGR block -28%.
COc1cc(C(=O)Nc2ccc3ccccc3c2)cc(OC)c1OC was read as Sm TGR block -6%, NS1 function inh -21%, Pf growth 96h 1.7µM*, Pf growth 48h 5.2µM*, Cycloheximide cs 14* and Shiga toxin inh 26.
O=Cc1c[nH]c2ccc(OCc3ccccc3)cc12 was read as Sm TGR block 2%, Pf growth 96h -29% and Pf growth 48h inconclusive.
COc1cc(C(CC(=O)Nc2cc(C)ccc2C)N2Cc3ccccc3C2=O)cc(OC)c1OC (stereo not drawn) was read as Sm TGR block -3%.
Screening C/C(=N\NC(=O)c1nonc1N)c1cccs1 returned Sm TGR block -3%, NS1 function inh 1%, Pf growth 96h 13%, Pf growth 48h 32%, Cycloheximide cs 23* and Shiga toxin inh active.
Cc1c(C(=O)Nc2ccc(S(=O)(=O)N(C)C3CCN(C)CC3)cc2)oc2c(Cl)cccc12 was read as Sm TGR block -10%, Pf growth 96h 2.6µM* and Pf growth 48h 2.9µM*.
O=C(N/N=C/c1c[nH]c2ccccc12)c1ccc(Br)cc1 was read as Sm TGR block -4%, NS1 function inh -19%, Pf growth 96h inconclusive, Pf growth 48h 20%, Cycloheximide cs 32* and Shiga toxin inh 54*.
`O=C(CSc1nc2ccc(Cl)cc2[nH]1)c1ccc2c(c1)OCO2` gave Sm TGR block 22%, NS1 function inh -50%, Pf growth 96h 13µM*, Pf growth 48h 12µM*, Cycloheximide cs 17 and Shiga toxin inh 11.
For O=C(/C=C/Nc1ccc(Oc2ccccc2Cl)cc1)c1ccco1 the results were NS1 function inh -2%, Pf growth 96h -27%, Pf growth 48h inconclusive, Cycloheximide cs 37* and Shiga toxin inh 117*.
CCOc1ccc(NC(=O)CSc2ncc3c(n2)-c2ccccc2N(C)S3(=O)=O)cc1 was read as Sm TGR block 4%.
`Cc1ccc2c(c1)c1c(c(=O)n(Cc3ccccc3)c(=O)n1CC(=O)Nc1ccccc1F)n2C` gave Sm TGR block 0%.
For CCOC(=O)c1cc2c(=O)n3ccccc3nc2n(C)c1=NC(=O)c1c(-c2c(F)cccc2Cl)noc1C the results were Sm TGR block -17%.
Screening COc1ccc(OC)c(C(=O)c2ccc(C(=O)Nc3ccc4ccccc4c3)cc2)c1 returned Sm TGR block -7%, NS1 function inh 3%, Pf growth 96h inconclusive, Pf growth 48h inconclusive, Cycloheximide cs 50* and Shiga toxin inh active.
`Cc1nc([N+](=O)[O-])c(Br)n1CC(=O)c1ccc2ccccc2c1` gave Sm TGR block 14µM*, NS1 function inh -219%, Pf growth 96h inconclusive, Cycloheximide cs 2 and Shiga toxin inh -21.
For Cc1ccc(Cl)cc1N1CCN(C(=O)c2cc(S(=O)(=O)N3CCCCCC3)cn2C)CC1 the results were Sm TGR block 2%.
For COc1ccc(NS(=O)(=O)c2ccc3oc(Nc4ccc5c(c4)OCCO5)nc3c2)cc1 the results were Sm TGR block -3%, NS1 function inh 1%, Pf growth 96h -10%, Pf growth 48h -28%, Cycloheximide cs 30* and Shiga toxin inh active.
For CCc1ccccc1NC(=O)c1cc(S(=O)(=O)N(C)C)ccc1N1CCCC1 the results were Sm TGR block -20%, NS1 function inh 14%, Pf growth 96h inconclusive, Pf growth 48h inconclusive, Cycloheximide cs -2 and Shiga toxin inh -27.
For COc1cccc(CNC(=O)CCCNC(=O)c2ccc(Cl)cc2)c1 the results were Sm TGR block 22µM*, NS1 function inh -17%, Pf growth 96h inconclusive, Pf growth 48h inconclusive, Cycloheximide cs 18 and Shiga toxin inh -10.
`COc1cccc(-c2ncc3ccccn23)c1` gave Sm TGR block -16%, NS1 function inh 4%, Pf growth 96h 55%, Pf growth 48h 166%, Cycloheximide cs 36* and Shiga toxin inh 71*.
